In PubChem BioAssay (Tox21):
Values joined by “and” are separate entries in the source; they are usually repeats but may differ in a detail not shown here. Identical values can stand only once. Some compounds were tested as several samples or in several runs, with calls that do not always agree. Active and inactive are the calls of the source. Entries that show only a call come without a potency. Unless noted, the call rests on the fitted dose curve; in most records, active means well fitted curve in the direction sought with a large enough effect in the repeat runs; inconclusive means weak or mixed curves; inactive means no such curve, though single readings can be large; an effect the other way counts as inactive or inconclusive.

Legend:
[1] = qHTS assay to identify small molecule antagonists of the thyroid receptor (TR) signaling pathway - cell viability counter screen (AID 743064); further: nearly all actives have a fitted effect of over 50% in size; further: potency means the concentration at half of the fitted maximal effect
Method in brief: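 In-well cytotoxicity read by CellTiter-Fluor (30 min, 37 C) following 23.5 h exposure of GH3 cells bearing a TRE-luciferase sensor. Compounds were added alongside 1 nM (final) T3 to drive TR transactivation.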

[2] = qHTS assay to identify small molecule antagonists of the thyroid receptor (TR) signaling pathway (AID 743065); further: nearly all actives have a fitted effect of over 55% in size; further: potency means the concentration at half of the fitted maximal effect
Method in brief: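 GH3.TRE-Luc rat pituitary cells carrying two TR response elements driving luciferase were plated for 4 h, given compound plus 1 nM T3 (final), and incubated 23.5 h at 37 C. ONE-Glo luminescence measured reporter inhibition; CellTiter-Fluor fluorescence tracked cytotoxicity.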

[3] = system: thyroid hormone receptor (rat, GH3 cells); test: qHTS assay to identify small molecule agonists of the thyroid receptor (TR) signaling pathway (AID 743066; calls by dose curve)
[4] = target: Estrogen receptor (Homo sapiens) (UniProt P03372); test: qHTS assay to identify small molecule antagonists of the estrogen receptor alpha (ER-alpha) signaling pathway (AID 743069; active means well fitted curve in the direction sought with a large enough effect in the signal ratio in the repeat runs, not every such curve was filed as active; inconclusive means weak or mixed curves, or effect the other way; inactive means no such curve, though single readings can be large or run the other way; the % refers to the signal ratio; further: potency means the concentration at half of the fitted maximal effect)
Method in brief: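 Screening used a UAS-driven beta-lactamase reporter integrated into HEK293 cells expressing ER-alpha, stimulated with 17beta-estradiol alongside test compounds over 18 hr at 37C; signal came from LiveBLAzer B/G FRET fluorescence.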

[5] = qHTS assay to identify small molecule antagonists of the estrogen receptor alpha (ER-alpha) signaling pathway - cell viability counter screen (AID 743074; calls by dose curve; further: nearly all actives have a fitted effect of over 45% in size; further: potency means the concentration at half of the fitted maximal effect)
[6] = target: Estrogen receptor (Homo sapiens) (UniProt P03372); test: qHTS assay to identify small molecule agonists of the estrogen receptor alpha (ER-alpha) signaling pathway (AID 743075; calls by dose curve; further: potency means the concentration at half of the fitted maximal effect)
[7] = target: Estrogen receptor (Homo sapiens) (UniProt P03372); test: qHTS assay to identify small molecule agonists of the estrogen receptor alpha (ER-alpha) signaling pathway using the BG1 cell line (AID 743079); further: nearly all actives have a fitted effect of over 20% in size; further: potency means the concentration at half of the fitted maximal effect
[8] = qHTS assay to identify small molecule antagonists of the estrogen receptor alpha (ER-alpha) signaling pathway using the BG1 cell line - cell viability counter screen (AID 743081);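 further: compound given together with 17beta-estradiol as the ER stimulus; series mostly up to about 70 µM; nearly all actives have a fitted effect of over 45% in size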
Aromatase (Homo sapiens) = Aromatase (Homo sapiens) (UniProt P11511); test: qHTS assay to identify aromatase inhibitors (AID 743083); further: nearly all actives have a fitted effect of over 55% in size; further: potency means the concentration at half of the fitted maximal effect
[9] = qHTS assay to identify aromatase inhibitors - cell viability counter screen (AID 743084);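 further: cells stimulated with testosterone during compound exposure; nearly all actives have a fitted effect of over 55% in size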; further: potency means the concentration at half of the fitted maximal effect
[10] = qHTS assay to identify small molecule that activate the aryl hydrocarbon receptor (AhR) signaling pathway - cell viability counter screen (AID 743086); further: nearly all actives have a fitted effect of over 45% in size; further: potency means the concentration at half of the fitted maximal effect
Method in brief: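 HepG2-AhR-luc (HG2L7.5c1) cells, 4000/well, were preincubated 5 h at 37C, exposed to compound in qHTS format for 24 hr at 37C, then given CellTiter-Fluor for 30 min; viability was read as fluorescence in the reporter wells.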

[11] = target: Peroxisome proliferator-activated receptor gamma (Homo sapiens) (UniProt P37231); test: qHTS assay to identify small molecule agonists of the peroxisome proliferator-activated receptor gamma (PPARg) signaling pathway (AID 743094; active means well fitted activation curve with a large enough effect in the signal ratio in the repeat runs, not every such curve was filed as active; inconclusive means weak or mixed curves, or effect the other way; inactive means no such curve, though single readings can be large or run the other way; the % refers to the signal ratio)
Method in brief: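 HEK293H PPARg-bla cells, 5 h settle at 37C/5% CO2; compound (DMSO) 17 h, 37C; B/G FRET substrate 1 h RT; fluorescence intensity read-out. qHTS format.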

[12] = target: Peroxisome proliferator-activated receptor gamma (Homo sapiens) (UniProt P37231); test: qHTS assay to identify small molecule antagonists of the peroxisome proliferator-activated receptor gamma (PPARg) signaling pathway (AID 743191; calls by dose curve; further: series mostly up to about 63 µM; nearly all actives have a fitted effect of over 30% in size)
Method in brief: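 GeneBLAzer PPARg UAS-bla HEK293H cells carrying a UAS-driven beta-lactamase reporter were plated at 3000 cells/well, preincubated 5 h at 37C, then given compound for 17 h at 37C; LiveBLAzer B/G FRET substrate was read after 1 h at room temperature.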

[13] = qHTS assay to identify small molecule antagonists of the peroxisome proliferator-activated receptor gamma (PPARg) signaling pathway - cell viability counter screen (AID 743194); further: nearly all actives have a fitted effect of over 55% in size
Method in brief: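 PPARg-UAS-bla HEK293H cells were plated, rested 5 h at 37 C, then treated with compounds plus rosiglitazone (50 nM final) for 17 h at 37 C; viability was then read by CellTiter-Glo luminescence after 30 min at room temperature.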

[14] = qHTS assay for small molecule agonists of the antioxidant response element (ARE) signaling pathway (AID 743202; active means well fitted activation curve with a large enough effect in the signal ratio in the repeat runs, not every such curve was filed as active; inconclusive means weak or mixed curves, or effect the other way; inactive means no such curve, though single readings can be large or run the other way; the % refers to the signal ratio; further: potency means the concentration at half of the fitted maximal effect)
Method in brief: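 Steps: seed ARE-bla HepG2 cells (2,000/well); incubate 5 h at 37 C; add compounds by pin tool; incubate 16 h at 37 C; add FRET substrate; read fluorescence after 2 h at RT.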

[15] = qHTS assay for small molecule agonists of the antioxidant response element (ARE) signaling pathway - cell viability counter screen (AID 743203; calls by dose curve; further: nearly all actives have a fitted effect of over 55% in size; further: potency means the concentration at half of the fitted maximal effect)
Method in brief: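 Luminescence read-out (CellTiter-Glo, 30 min at room temperature) measured cell viability in the same wells as the ARE beta-lactamase reporter. HepG2 ARE-bla cells were treated with compounds for 16 hrs at 37C/5% CO2.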

[16] = qHTS assay for small molecule activators of the heat shock response signaling pathway - cell viability counter screen (AID 743209); further: nearly all actives have a fitted effect of over 50% in size
Method in brief: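 HSE-bla HeLa; 1500 cells/well; overnight 37 C, 5% CO2; compound 5 h 37 C; LiveBLAzer B/G substrate 2.5 h RT; CellTiter-Glo 30 min RT; luminescence.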

[17] = qHTS assay for small molecule activators of the heat shock response signaling pathway (AID 743210; active means well fitted activation curve with a large enough effect in the signal ratio in the repeat runs, with a control signal flat, not every such curve was filed as active; inconclusive means weak or mixed curves; the % refers to the signal ratio;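 further: HeLa cells with beta-lactamase reporter driven by heat shock elements; series mostly up to about 63 µM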)
Method in brief: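 Activation of heat shock element-controlled beta-lactamase expression is measured in HeLa cells by LiveBLAzer FRET fluorescence, with compound exposure lasting 5 h at 37 C and substrate loading 2.5 h at room temperature.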

[18] = target: Aryl hydrocarbon receptor (Homo sapiens) (UniProt P35869); test: qHTS assay to identify small molecule that activate the aryl hydrocarbon receptor (AhR) signaling pathway (AID 743085);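 further: HG2L7.5c1 human HepG2 liver cells with stably integrated DRE-driven firefly reporter; series mostly up to about 70 µM; nearly all actives have a fitted effect of over 15% in size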
Method in brief: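 Luminescence (ONE-Glo) from a dioxin-responsive-element luciferase reporter in HG2L7.5c1 HepG2 cells after 24 hr compound exposure at 37C; viability measured by CellTiter-Fluor fluorescence beforehand.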

[19] = qHTS assay to identify small molecule antagonists of the estrogen receptor alpha (ER-alpha) signaling pathway using the BG1 cell line (AID 743080; calls by dose curve;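 further: BG1 cells stimulated with 17beta-estradiol alongside compound; series mostly up to about 70 µM; nearly all actives have a fitted effect of over 25% in size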)
Method in brief: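 Quantitative HTS on the Tox21 10K library: BG1 cells with endogenous ER-alpha and ERE-luciferase reporter, 17beta-estradiol stimulation, 21.5 h compound exposure, luminescence endpoint with parallel fluorescence cytotoxicity counter-read.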

Sequence of Peroxisome proliferator-activated receptor gamma (Homo sapiens) (P37231 whole entry, looked up): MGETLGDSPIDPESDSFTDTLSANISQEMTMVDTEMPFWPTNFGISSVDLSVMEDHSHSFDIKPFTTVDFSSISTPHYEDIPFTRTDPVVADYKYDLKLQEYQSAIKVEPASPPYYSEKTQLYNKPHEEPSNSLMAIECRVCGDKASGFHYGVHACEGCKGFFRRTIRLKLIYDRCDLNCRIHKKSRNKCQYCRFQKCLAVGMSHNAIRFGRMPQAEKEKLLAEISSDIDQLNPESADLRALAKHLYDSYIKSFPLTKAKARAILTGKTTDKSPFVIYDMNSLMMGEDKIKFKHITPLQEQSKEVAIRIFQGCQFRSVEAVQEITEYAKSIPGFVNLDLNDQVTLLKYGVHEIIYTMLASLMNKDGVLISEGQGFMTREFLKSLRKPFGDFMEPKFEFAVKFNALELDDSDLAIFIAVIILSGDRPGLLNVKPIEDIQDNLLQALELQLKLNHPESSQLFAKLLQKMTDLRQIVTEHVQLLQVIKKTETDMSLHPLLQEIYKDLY
Sequence of Aryl hydrocarbon receptor (Homo sapiens) (P35869 whole entry, looked up): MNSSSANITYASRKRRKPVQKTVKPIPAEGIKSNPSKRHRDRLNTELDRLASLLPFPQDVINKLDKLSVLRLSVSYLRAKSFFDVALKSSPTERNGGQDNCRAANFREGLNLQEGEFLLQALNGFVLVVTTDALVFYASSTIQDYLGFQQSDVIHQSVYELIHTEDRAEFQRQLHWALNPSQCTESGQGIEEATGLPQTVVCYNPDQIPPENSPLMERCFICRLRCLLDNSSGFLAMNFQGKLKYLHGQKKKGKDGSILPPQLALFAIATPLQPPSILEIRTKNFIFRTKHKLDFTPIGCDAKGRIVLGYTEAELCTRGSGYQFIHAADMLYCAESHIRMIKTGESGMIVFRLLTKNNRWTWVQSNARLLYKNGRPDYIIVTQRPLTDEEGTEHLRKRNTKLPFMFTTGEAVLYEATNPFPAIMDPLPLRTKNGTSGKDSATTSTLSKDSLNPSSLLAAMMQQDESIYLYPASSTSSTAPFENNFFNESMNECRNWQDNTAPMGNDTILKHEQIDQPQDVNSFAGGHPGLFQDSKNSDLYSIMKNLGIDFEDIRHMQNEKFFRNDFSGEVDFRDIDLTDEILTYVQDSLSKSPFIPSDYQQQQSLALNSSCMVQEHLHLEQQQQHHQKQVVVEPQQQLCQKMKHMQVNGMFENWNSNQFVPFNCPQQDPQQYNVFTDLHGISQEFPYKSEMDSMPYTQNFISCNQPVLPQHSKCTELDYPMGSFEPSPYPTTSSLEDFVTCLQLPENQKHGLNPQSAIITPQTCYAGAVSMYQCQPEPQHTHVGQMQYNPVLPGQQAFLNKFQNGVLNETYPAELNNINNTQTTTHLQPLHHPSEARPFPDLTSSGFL
Sequence of Aromatase (Homo sapiens) (P11511 whole entry, looked up): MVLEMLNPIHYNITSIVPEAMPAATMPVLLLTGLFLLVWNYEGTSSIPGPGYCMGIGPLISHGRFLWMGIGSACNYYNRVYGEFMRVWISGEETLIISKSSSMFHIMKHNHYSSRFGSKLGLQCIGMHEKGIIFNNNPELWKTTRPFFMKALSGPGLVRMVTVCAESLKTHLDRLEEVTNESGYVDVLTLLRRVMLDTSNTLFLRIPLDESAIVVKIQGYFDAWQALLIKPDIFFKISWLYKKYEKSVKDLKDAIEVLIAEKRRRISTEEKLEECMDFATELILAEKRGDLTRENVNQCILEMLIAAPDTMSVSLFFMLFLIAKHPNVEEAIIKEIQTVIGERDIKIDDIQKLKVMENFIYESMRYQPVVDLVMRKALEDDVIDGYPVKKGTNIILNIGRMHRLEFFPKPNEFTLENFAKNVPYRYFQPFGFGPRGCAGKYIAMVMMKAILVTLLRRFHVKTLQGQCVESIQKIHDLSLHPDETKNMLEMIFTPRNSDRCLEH
Sequence of Estrogen receptor (Homo sapiens) (P03372 whole entry, looked up): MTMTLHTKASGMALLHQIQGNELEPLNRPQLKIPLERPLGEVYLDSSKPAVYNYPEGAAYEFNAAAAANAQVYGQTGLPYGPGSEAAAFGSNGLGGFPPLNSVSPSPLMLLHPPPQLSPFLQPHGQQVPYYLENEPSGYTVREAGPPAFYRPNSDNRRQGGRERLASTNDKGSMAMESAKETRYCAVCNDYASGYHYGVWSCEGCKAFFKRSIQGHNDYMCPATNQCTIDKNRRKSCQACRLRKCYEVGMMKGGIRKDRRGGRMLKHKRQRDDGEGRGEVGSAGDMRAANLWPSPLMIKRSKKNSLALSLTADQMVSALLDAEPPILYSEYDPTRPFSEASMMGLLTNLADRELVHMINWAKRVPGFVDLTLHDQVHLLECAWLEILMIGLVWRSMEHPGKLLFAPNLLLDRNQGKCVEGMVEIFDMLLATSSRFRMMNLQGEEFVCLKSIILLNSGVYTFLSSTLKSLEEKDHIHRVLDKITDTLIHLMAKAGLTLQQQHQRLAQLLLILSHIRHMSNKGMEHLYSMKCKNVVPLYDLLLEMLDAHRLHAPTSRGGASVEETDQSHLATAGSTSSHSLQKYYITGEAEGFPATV

| Compound | Potency [1] | Potency [2] | Potency [3] | Potency [4] | Potency [5] | Potency [6] | Potency [7] | Potency [8] | Potency (Aromatase (Homo sapiens)) | Potency [9] | Potency [10] | Potency [11] | Potency [12] | Potency [13] | Potency [14] | Potency [15] | Potency [16] | Potency [17] | Potency [18] | Potency [19] |
| --- | --- | --- | --- | --- | --- | --- | --- | --- | --- | --- | --- | --- | --- | --- | --- | --- | --- | --- | --- | --- |
| NC(N)=Nc1nc(CSCC/C(N)=N/S(N)(=O)=O)cs1 | inactive | inactive | inactive | inactive | inactive | inactive | inactive | inactive | inactive | inactive | inactive | inactive | inactive | inactive | inactive | inactive | inactive | inactive | – | – |
| c1ccc2c(c1)CCCC2C1=NCCN1 (centres undefined) | inactive | inactive | inactive | inactive | inactive | inactive | inactive | inactive | inactive | inactive | inactive | inactive | – | inactive | inactive | – | inactive | inactive | inactive | – |
| CCn1cc(C(=O)O)c(=O)c2cc(F)c(N3CCNC(C)C3)c(F)c21 (centres undefined) | inactive | inactive | inactive | inactive | inactive | inactive | inactive | inactive | inactive | inactive | inactive | inactive | – | inactive | inactive | inactive | inactive | inactive | inactive | – |
| CO[Si](OC)(OC)c1ccccc1 | inactive | inactive | inactive | inactive | inactive | inactive | inactive | inactive | inactive | inactive | inactive | inactive | – | inactive | – | inactive | – | inactive | inactive | inactive |
| CC1COC(=O)O1 (centres undefined) | inactive | inactive | inactive | inactive | inactive | inactive | inactive | inactive | inactive | inactive | inactive | inactive | inactive | inactive | inactive | inactive | inactive | inactive | inactive | – |
| CCCCN(CCO)CCCC | inactive | inactive | inactive | inactive | inactive | inactive | inactive | inactive | inactive | inactive | inactive | inactive | inactive | inactive | inactive | inactive | inactive | inactive | inactive | – |
| C=C(C)C1CC=C(C)C(OC(C)=O)C1 (centres undefined) | inactive | inactive | inactive | inactive | inactive | inactive | inactive | inactive | inactive | inactive | inactive | inactive | – | inactive | inactive | inactive | inactive | inactive | inactive | inactive |
| O=C(O[C@@H]1Cc2c(O)cc(O)cc2O[C@@H]1c1cc(O)c(O)c(O)c1)c1cc(O)c(O)c(O)c1 | 48.7 µM (active) and 52.5 µM (active) | 27.4 µM (active) and 26.3 µM (active) | inactive | inactive | inactive | inactive | inactive | inactive | inactive | 30.7 µM (active) and 46.8 µM (active) | 34.4 µM (active) and 41.7 µM (active) | inactive | – | inactive | – | inactive | inactive | inactive | inactive | inactive |
| NCCO | inactive | inactive | inactive | inactive | inactive | inactive | inactive | inactive | inactive and 61.1 µM (active) | inactive | inactive | – | – | inactive | inactive | – | inactive | inactive | inactive | – |
| CCCCCCCCCCCCCCCCCl | inactive | inactive | inactive | inactive | inactive | inactive | inactive | inactive | inactive | inactive | inactive | inactive | – | inactive | inactive | inactive | inactive | inactive | – | inactive |
| CC(=O)N[C@@H](CS)C(=O)O | inactive | inactive | inactive | inactive | inactive | inactive | inactive | inactive | inactive | inactive | inactive | inactive | – | inactive | inactive | inactive | inactive | inactive | inactive | inactive |
| Cc1ccc(-c2cc(C(F)(F)F)nn2-c2ccc(S(N)(=O)=O)cc2)cc1 | 26.6 µM (active) and 48.4 µM (active) | 23.7 µM (active) and 30.5 µM (active) and 54.5 µM (active) | inactive | inactive and 54.9 µM [inconclusive] (active) | inactive and 43.5 µM (active) | 23.9 µM [activator] (active) and inactive | 7.5 µM (active) | inactive | 29.8 µM (active) and 30.5 µM (active) | inactive and 54.3 µM (active) | inactive | inactive | – | inactive | 26.6 µM (active) | 61.1 µM (active) and inactive | inactive | inactive | inactive | – |
| C=CC(=O)OCCCCCCCC | inactive | inactive | inactive | inactive | inactive | inactive | inactive | inactive | inactive | inactive | inactive | inactive | – | inactive | inactive | – | inactive | inactive | inactive | inactive |
